The supplement of paper PMC6522484
± gives the standard deviation of the averaged measurements.

Each compound was assayed on HCT116 (assay: cell viability (CellTiter-Glo) relative to plate median (fraction of plate median); higher = more viable cells). Conditions: 5 µM; treatment time 24 h; reporter: TCF4/Wnt.
Summary of the method: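 Two independent replicates were averaged for each reported value. Library compounds were applied at a final 5 µM for 24 h to colorectal cancer cell lines stably expressing lentiviral TCF/Wnt firefly luciferase reporters. Firefly luciferase or CellTiterGlo luminescence from each well was normalised to the plate median.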
CC(=O)Oc1ccc2c(c1C(C)C)CCC1C(C)(C)CCC[C@]21C (stereo partly specified) gave a cell viability of 1.15 ± 0.071.
For CC(=O)NO, the cell viability was 0.999 ± 0.059.
NCCc1c[nH]cn1 was tested, and the cell viability was 1.02 ± 0.021.
For CC#C[C@]1(O)CC[C@H]2[C@@H]3CCC4=CC(=O)CCC4=C3[C@@H](c3ccc(N(C)C)cc3)C[C@@]21C, the cell viability was 1.04 ± 0.12.
In the case of COc1cc(O)c2c(c1)C(=O)c1cc(C)cc(O)c1C2=O, the cell viability is reported as 0.979 ± 0.016.
Work on N=c1ccn2c(n1)O[C@H]1[C@H](O)[C@@H](CO)O[C@H]12 yielded a cell viability of 0.942 ± 0.034.
CN1CCN(CCCN2c3ccccc3Sc3ccc(C(F)(F)F)cc32)CC1 was tested, and the cell viability was 1.08 ± 0.13.
With CC(=O)O[C@H]1CC[C@]2(C)[C@H]3CC[C@@]4(C)[C@H](c5ccoc5)OC(=O)[C@H]5O[C@]54[C@]3(C)[C@H](OC(C)=O)C[C@H]2C1(C)C [3beta-ACETOXYDEOXODIHYDROGEDUNIN] the cell viability was 1.01 ± 0.077.
With CCCCCCNC(=O)n1cc(F)c(=O)[nH]c1=O the cell viability was 0.925 ± 0.13.
Work on CC12CCC3c4ccc(OCc5ccccc5)cc4CCC3C1C[C@@H](O)[C@@H]2O (stereo partly specified) yielded a cell viability of 0.992 ± 0.026.
For CC1CC(OC(=O)C(O)c2ccccc2)CC(C)(C)N1C (stereo unspecified), the cell viability was 1.05 ± 0.021.
NC(=O)N1c2ccccc2CC(=O)c2ccccc21 showed a cell viability of 0.847 ± 0.09.
Compound CN1CCN(CC(=O)N2c3ccccc3C(=O)Nc3cccnc32)CC1 has a cell viability of 1 ± 0.067.
O.O.O.O.O=C([O-])CC(O)(CC(=O)[O-])C(=O)[O-].[Li+].[Li+].[Li+] showed a cell viability of 0.852 ± 0.086.
CC1(C)S[C@@H]2[C@H](NC(=O)[C@H](N)c3ccc(O)cc3)C(=O)N2[C@H]1C(=O)O gave a cell viability of 1.02 ± 0.067.
CC(C)c1c(C(=O)Nc2ccccc2)c(-c2ccccc2)c(-c2ccc(F)cc2)n1CC[C@@H](O)C[C@@H](O)CC(=O)O was tested, and the cell viability was 1 ± 0.069.
